Measured values published in PubChem BioAssay (NCI).
Compounds without any hit were thinned out: in the full panel of roughly 83,000, 20% have a hit.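 Note: values are percent growth. 100 is the growth of untreated cells, values between 100 and 0 indicate rising inhibition; between -100 and 0 indicates cell death.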 Active and inactive are the calls of the source. The calls were made as follows: active = growth percent below 10; inactive = the rest.

These molecules were tested on MALME-3M melanoma (assay: NCI-60 one-dose screen, 48 h (100 = growth as untreated, 0 = no growth, -100 = all killed)). Conditions: 10 µM unless noted.
`CC(=O)Oc1ccccc1C(=O)Nc1cc(C(C)C)ccc1C` was tested, and the growth was -6.69% (active). With `COc1ccc(/C=N/NC(=O)c2[nH]c3ccc(Br)cc3c2-c2ccccc2)s1` the growth was 55.5% (inactive). In the case of `O=C(CN1C(=O)/C(=C/c2ccccc2)SC1=S)N1CCOCC1`, the growth is reported as 83.6% (inactive). In the case of `COc1ccc(-c2nc3ccc(-c4nnc(SCC(=O)Nc5ccc(C(=O)/C=C/c6ccc(Cl)cc6)cc5)o4)cc3[nH]2)cc1OC`, the growth is reported as 95.1% (inactive). With `CN1C(=S)N(C)C2C1NN=C1SC(c3ccccc3)=CC(=O)N12` (centres undefined) the growth was 97.7% (inactive). For `CN(C)c1ccc(/C=C2\Cc3c(F)ccc(Br)c3C2=O)cc1`, the growth was 92.8% (inactive). With `CN(C)S(=O)(=O)c1oc(-c2ccccc2)nc1C#N` the growth was -23.6% (active). `CC(C)(C)OC(=O)N1C(=O)c2c(c3c4ccccc4[nH]c3c3ccc4ccccc4c23)C1=O` was tested, and the growth was 48.1% (inactive). For `Cc1[nH]nc2ncc(C#Cc3cncc(C(=O)Nc4ccc(CN5CCN(C)CC5)c(C(F)(F)F)c4)c3)cc12`, the growth was -28.5% (active). With `C#Cc1nc(C2=C(C)C(=N\O)/C(=N/O)C2)cs1` the growth was 94.4% (inactive). With `O=c1[nH]c2ccccc2cc1CSc1ccccc1Nc1nccc(-c2ccc(C(F)(F)F)cc2)n1` the growth was 63.6% (inactive). For `COC1CCN(Cc2ccc3c(NNC(=O)c4cnccn4)nc4cc(F)ccc4n23)C1` (centres undefined), the growth was 48.6% (inactive). For `O=C(CN1CCOCC1)NNc1ncnc2ccccc12`, the growth was -74.5% (active). `Cn1c(SCC(=O)Nc2ccc(-c3nc4ccc([N+](=O)[O-])cc4[nH]3)cc2)nc2ccccc2c1=O` was tested, and the growth was 87.3% (inactive).
